Measured values: paper PMC4336329 (PLoS ONE, 2015)
Screen size: about 310,000 compounds; about 14,000 (4.5%) showed an effect of 50% or more. The effect is printed as a negative number. The sample holds strong results, similar compounds and a random draw of the others, so the mix is not that of the screen.

biological target: human ether-à-go-go-related gene (hERG) potassium channel (human, UniProt Q12809); test: primary screen, population patch clamp on CHO cells stably expressing hERG; higher = less effect of the substance
Sequence (Q12809 whole entry, looked up): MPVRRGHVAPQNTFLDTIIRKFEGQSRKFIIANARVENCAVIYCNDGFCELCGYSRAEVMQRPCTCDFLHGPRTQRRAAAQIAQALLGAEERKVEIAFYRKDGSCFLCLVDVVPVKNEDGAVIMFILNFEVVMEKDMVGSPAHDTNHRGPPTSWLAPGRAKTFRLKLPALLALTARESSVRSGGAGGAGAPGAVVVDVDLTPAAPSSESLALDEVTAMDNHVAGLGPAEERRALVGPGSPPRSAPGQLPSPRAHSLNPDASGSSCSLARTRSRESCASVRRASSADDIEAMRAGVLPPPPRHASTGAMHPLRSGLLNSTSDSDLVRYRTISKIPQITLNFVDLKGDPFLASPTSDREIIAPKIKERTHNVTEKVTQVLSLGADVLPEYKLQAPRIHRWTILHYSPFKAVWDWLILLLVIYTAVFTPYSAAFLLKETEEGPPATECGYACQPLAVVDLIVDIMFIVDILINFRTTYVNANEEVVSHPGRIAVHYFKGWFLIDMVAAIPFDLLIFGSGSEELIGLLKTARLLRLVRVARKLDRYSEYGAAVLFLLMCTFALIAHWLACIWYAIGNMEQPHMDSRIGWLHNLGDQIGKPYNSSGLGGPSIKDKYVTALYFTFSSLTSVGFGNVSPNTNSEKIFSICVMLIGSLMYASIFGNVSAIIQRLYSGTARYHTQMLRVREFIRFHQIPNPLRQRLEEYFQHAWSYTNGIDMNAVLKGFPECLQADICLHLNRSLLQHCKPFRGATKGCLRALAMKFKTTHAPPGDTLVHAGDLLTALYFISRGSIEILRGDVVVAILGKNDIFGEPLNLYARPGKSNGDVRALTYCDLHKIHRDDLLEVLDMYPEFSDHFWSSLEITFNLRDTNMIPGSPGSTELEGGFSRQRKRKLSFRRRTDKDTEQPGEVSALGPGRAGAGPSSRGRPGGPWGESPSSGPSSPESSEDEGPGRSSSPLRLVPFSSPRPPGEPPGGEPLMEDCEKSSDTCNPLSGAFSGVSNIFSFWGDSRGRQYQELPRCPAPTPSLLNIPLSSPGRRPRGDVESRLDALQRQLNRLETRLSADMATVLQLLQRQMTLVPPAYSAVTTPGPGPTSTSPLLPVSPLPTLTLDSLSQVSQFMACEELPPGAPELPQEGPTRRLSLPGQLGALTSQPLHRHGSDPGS
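Note: peak tail current of the secondary pulse compared with the same well before compound.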

Compound | hERG current change (%, negative = inhibition) at 10uM
Cc1csc(NC(=O)CSc2nccn2Cc2ccco2)n1 | 4.55%
CC1=CC(C)(C)Nc2ccc(OC(=O)CCN3C(=O)c4ccccc4C3=O)cc21 | 0.14%
CS(=O)(=O)Nc1ccc(C2=NN(C(=O)c3ccccc3)C(c3cccs3)C2)cc1 (stereo not shown) | -59.6%
CC(=O)Nc1cc2c(cc1NC(=O)Cn1nc(-c3ccccc3)ccc1=O)OCCO2 | 11.9%
CCn1c(=O)c2sccc2n2c(CCCC(=O)NCCc3ccc(S(N)(=O)=O)cc3)nnc12 | -4.96%
CC(=O)N1CC(C)Oc2ccc(S(=O)(=O)Nc3ccc(Cl)cn3)cc21 (stereo not shown) | 3.04%
Cc1nnc(CN(C)Cc2cn[nH]c2-c2ccc(-c3ccccc3)cc2)o1 | -15.1%
CCn1ncc(Br)c1C(=O)NC(C)c1ccccc1 (stereo not shown) | 3.91%
Cc1cc2ncn(CC(O)COc3cccc(C(=O)O)c3)c2cc1C (stereo not shown) | -10.8%
CCOC(=O)c1ccc(NC(=O)c2nn(CC)cc2Br)cc1 | 5.3%
O=C(NCc1cccnc1)C1c2ccccc2C(=O)N1C1CCCCCC1 (stereo not shown) | 2.21%
Cc1cccc(Nc2nc3c(c(=O)n(C)c(=O)n3C)n2CC(O)CO)c1 (stereo not shown) | -0.943%
O=C(NC1CCN(Cc2ccccc2)CC1)c1cc(Br)c(Br)[nH]1 | -2.75%
Cc1ccc(Cn2c(=N)c(C(=O)NCC3CCCO3)cc3c(=O)n4cccc(C)c4nc32)cc1 (stereo not shown) | -81.5%
N#Cc1ccccc1NC(=S)NC(=O)C1CCC1 | 9.95%
CCOC(=O)NC(=O)COC(=O)c1ccc(O)cc1 | -6.29%
Cc1ccc(C)c(NC(=O)CN(C)C(=O)[C@@H](NC(=O)c2ccc(C(C)(C)C)cc2)C(C)C)c1 | -16.5%
CC(C)NC(=O)Cn1c(SCC(=O)c2ccc(F)cc2)nc2ccccc21 | 6.27%
CC(=O)N(Cc1ccc(F)cc1)C1=C(NCCc2ccccc2)C(=O)c2ccccc2C1=O | -0.648%
O=C(Nc1cccc(C(F)(F)F)c1)C1CCCN(c2ncccn2)C1 (stereo not shown) | -53.4%
Cc1nc2ccccc2n1CCN1CCOCC1.Cl | 23.3%
CC(C)(C)c1nnc(N/N=C/c2ccccc2O)n(N)c1=O | -35%
CCN(CC)C(=O)N1CCN(C)CC1.O=C(O)CC(O)(CC(=O)O)C(=O)O | 23.2%
O=[N+]([O-])c1cccc(NNS(=O)(=O)c2ccccc2F)c1 | -29.4%

Compound | hERG current change (%, negative = inhibition) at 10uM
CCN(CC)CCN1C(=O)c2ccccc2NC1c1cccc(F)c1 (stereo not shown) | -68.2%
COc1cc(-c2nc(C(=O)NC3CCCCC3)cc3c2[nH]c2ccccc23)cc(OC)c1OC | -8.67%
O=C(OCCCc1cc2ccccc2c(=O)o1)c1ccc(F)cc1 | -37.9%
CN(C)c1ccc(CCc2ccc(N)cc2)cc1 | 19.9%
Cc1ccccc1NC(=O)CSc1nc(-c2ccccc2)cc(=O)[nH]1 | 24.9%
O=C(c1ccc([N+](=O)[O-])o1)N1CCN(c2nc3c(F)cc(F)cc3s2)CC1 | -54.7%
O=C(CCOc1ccccc1)Nc1ccnn1C1CCN(Cc2ccc(F)cc2)CC1 | -59.1%
S=C(NCc1ccco1)N1CCN(Cc2ccc(Cl)cc2Cl)CC1 | -36.3%
Cc1cccc(-n2ncc3c(NCCCn4ccnc4)ncnc32)c1 | -16.5%
CCOc1cc(NCCN2CCOCC2)c([N+](=O)[O-])cc1OCC | -7.79%
COc1ccc(NC(=O)CN2CCN(CC(=O)Nc3ccccc3Cl)CC2)cc1 | -74.1%
CC(C)n1c(SCC(=O)N2CCCC2)nc2c1c(=O)n(C)c(=O)n2C | -5.03%
COc1cccc(-n2c(CN3CCN(Cc4ccccc4)CC3)nc3ccc([N+](=O)[O-])cc3c2=O)c1 | -52.8%
OC1(c2cccs2)CN(c2ccccc2)C2=[N+]1CCCC2.[Br-] (stereo not shown) | 4.63%
O=C(CNCc1ccccn1)Nc1cc(C(F)(F)F)ccc1N1CCOCC1.O=C(O)C(=O)O | -57.5%
CCN(CC)S(=O)(=O)c1ccc(Cl)c(C(=O)Nc2cccnc2)c1 | -55.8%
CN(C)CCNC(=O)c1ccc2c(c1)NC(=O)c1ccccc1S2 | 17.3%
Cc1cccc(C)c1NC(=O)c1ccc(-n2cnnn2)cc1 | -44.2%
CCOc1cc(Br)ccc1S(=O)(=O)NCc1ccccc1 | -30.3%
CCOC(=O)C1(CCc2ccccc2)CCN(Cc2ccc(C(=O)OC)cc2)CC1 | -91.8%
O=C(NCCN1C(=O)S/C(=C\c2cccnc2)C1=O)c1cc(S(=O)(=O)N2CCOCC2)ccc1F | -59%
Cc1ccc(NC(=O)CS(=O)CC(=O)N(C2CCCC2)C(C)C(=O)NC2CCCCC2)cc1 (stereo not shown) | -22.5%
CCN(/C=N/c1sc2c(c1C#N)CCCCC2)CC | 5.56%
CCc1ccc(N(CC(=O)NC(C)(C)C)C(=O)CNC(=O)c2cccs2)cc1 | 15.5%

Compound | hERG current change (%, negative = inhibition) at 10uM
CC(C)(C)c1ccc(C(=O)NCCC(=O)NCc2ccco2)cc1 | -36.1%
Cn1c(=O)cc(SCC(=O)NCCCN2CCOCC2)c2ccccc21 | -2.51%
O=C(Nc1c(C(=O)N2CCC(N3CCCCC3)CC2)oc2ccccc12)c1c(F)cccc1F | -51.7%
CCC(Sc1nc(-c2ccccc2)c(C#N)c(=O)[nH]1)C(=O)Nc1nnc(C)s1 (stereo not shown) | 1.73%
O=C(O)CCC(C(=O)O)n1c(O)c(C2=c3ccccc3=NC2=O)sc1=S (stereo not shown) | 20.5%
Cl.Fc1ccc(CCNCc2ccccc2Cl)cc1 | 1.24%
CC1CCN(CC(=O)Nc2ccccc2Sc2ccccc2)CC1 | -5.71%
CCOC(=O)C1(Cc2ccccc2)CCN(Cc2cnn(-c3ccccc3)c2)CC1 | -81.4%
Cc1cc(=O)n2nc(N3CCCC(C(=O)NCc4ccc(Cl)cc4)C3)sc2n1 (stereo not shown) | -71.7%
Fc1ccc(N2CCN(Cc3cn[nH]c3-c3ccccc3)CC2)cc1 | -59.2%
COc1ccccc1/C=N/NC(=O)CC(=O)NCc1cccnc1 | 7.63%
CCOC(=O)Cc1c(C)nc2c(-c3ccccc3OC)c(C)nn2c1C | -22.7%
CCCCn1c(=O)c(C(=O)NCc2ccncc2)c(O)c2ccccc21 | -44%
COc1ccc(CCN(Cc2nc(-c3ccccc3)no2)Cc2nc(-c3ccccc3)no2)cc1OC | -3.37%
CC(=O)Nc1ccc2c(c1)nc(CCN1CCOCC1)n2C | 10.4%
COc1ccc(C(=O)NC2CC2)cc1OC1CCN(Cc2ccc(SC)cc2)CC1 | -88.7%
C=C(C)COc1ccc(-c2[nH]ncc2Oc2ccccc2OCC)c(O)c1 | 4.65%
O=C(CCn1cccn1)N1CCCC(N2CCN(c3cccc(C(F)(F)F)c3)CC2)C1 (stereo not shown) | -53.6%
CCn1ccnc1CN(C)C(=O)CCc1nnc(CCC2CCCCC2)o1 | -27.7%
CCOc1ccc(-c2nnc3ccc(SCC(=O)N4CCCCC4)nn23)cc1 | -5.88%
O=C(N/N=C/c1cn(-c2ccccc2)nc1-c1cc2ccccc2o1)c1c[nH]c2ccccc12 | 13.2%
COc1ccc(CCN2C(=O)C3C4CC(C5C(C(=O)NN)=NOC45)C3C2=O)cc1OC (stereo not shown) | 7.3%
COc1cccc(C(=O)N2CCC(n3nccc3NC(=O)CCOc3ccccc3)CC2)c1 | -0.0371%
O=C(Nc1ncnc2sc3c(c12)CCC3)c1ccco1 | -4.5%

Compound | hERG current change (%, negative = inhibition) at 10uM
COc1ccc(C(=O)N/N=C(\Cc2ncc[nH]2)c2ccccc2)cc1 | 2.43%
O=C(NC1CCCCC1)C(c1cccs1)N(CCCN1CCOCC1)C(=O)c1ccc(-c2ccccc2)[nH]1 (stereo not shown) | -66.5%
CCOC(=O)N1CCN(C(=O)CSc2ccc3nnc(-c4ccccn4)n3n2)CC1 | -36%
C=C(C)c1cccc(C(C)(C)NC(=O)N2CCN(c3ccccc3OC)CC2)c1 | 4.28%
CCOC(=O)C1CCCN(C(=O)CNC(=O)c2nn(-c3ccc(OC)c(Cl)c3)c(=O)c3ccccc23)C1 (stereo not shown) | -5.66%
COc1ccc(NC(=O)CSc2ccc3nnc(-c4ccccn4)n3n2)cc1OC | -18.1%
O=C(CSc1nnc(NC(=O)Cc2ccc(F)cc2)s1)NCc1ccco1 | 14.3%
O=C(CSc1nnc2ncccn12)Nc1cccc2ccccc12 | 5.09%
CN(Cc1ccon1)Cc1cn[nH]c1-c1ccc(-c2ccccc2)cc1 | -10.4%
Cc1ccc(OS(=O)(=O)c2ccccc2)c(/C=N/N=C2\NC(=O)C(C)S2)c1 (stereo not shown) | -0.524%
Br.CCn1c2c(c(=N)c3c1CCC3)CCCC2 | -2.41%
CCOC(=O)C1(Cc2ccccc2C(F)(F)F)CCN(Cc2ccon2)CC1 | -2.88%
COc1ccc(C(=O)NC(C)c2ccc(-n3ccnc3)cc2)c(OC)c1 (stereo not shown) | -53.8%
O=C(O)CSCC(=O)N1CCCN(c2nc3ccc(Cl)cc3s2)CC1 | 5.89%
O=C(CCC(F)(F)F)N1CCCC(N2CCN(c3cccc(Cl)c3)CC2)C1 (stereo not shown) | -46.8%
Cc1ccc(S(=O)(=O)Nc2ccc(-n3c(C)nc4ccccc4c3=O)cc2)cc1 | -49.4%
CC(C)(C)c1cc(CN2CCC(O)CC2)cc(C(C)(C)C)c1O | -70.1%
Cc1ccc(NC2CCCN(C(=O)c3ccccc3N3CCOCC3)C2)cc1C (stereo not shown) | -0.641%
CCc1nc(NCCCn2ccnc2)c2oc3ccccc3c2n1.Cl | -56.1%
CCN(CC)CCN(Cc1cc2cc(C)c(C)cc2[nH]c1=O)C(=S)NCc1ccco1 | -52.8%
Fc1cccc(-c2cc3nc4c(c(NCc5ccco5)n3n2)CCCC4)c1 | -33.2%
CCN(CC(=O)NCc1ccc(F)cc1)C(=O)CN1CCN(c2cc(Cl)ccc2C)CC1 | -73.1%
